This is a sample that favours compounds with a hit; in the whole collection about 15% have one here.
Sm TGR inh – inhibitors of Schistosoma mansoni thioredoxin glutathione reductase; purified TGR, DTNB reduction, TNB absorbance 405 nm; Potency, µM (doses to about 114 µM), for the others: at the highest dose activity change, negative = inhibition, most hits filed as inhibitors; Q962Y6; hit rate 3% among 360,000; AID 485364; also: potency is read from the fitted curve at half-maximal effect; % is scaled to controls: 0 for no effect and ±100 for the full control effect; nearly all actives have a fitted effect of over 60% in size
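TGR 20 nM + NADPH 100 uM (dispensed conc.), cpd preinc 15 min RT; start with NADPH (500 uM addition) then DTNB (15 mM addition). Kinetic TNB absorbance, 405 nm filter. Four-parameter Hill fit across titration.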
SARS PLpro yeast – SARS-CoV PLP inhibition in yeast. S. cerevisiae expressing SARS-CoV PLpro, growth rescue. Potency, µM (series often up to 32.9 µM), without a hit: at the highest dose activity, positive = growth rescue, most hits filed as activators. hit rate 0.19% among 330,000; calls by dose curve; also: potency is read from the fitted curve at half-maximal effect; 0% is about no effect; nearly all actives have a fitted effect of over 55% in size
HCMV antiviral – human cytomegalovirus inhibition | HFF cells, HCMV-luciferase reporter, 72 h; active compounds read low | AID 1259415 | activity change, negative = inhibition, % at 57.5 µM | hit rate 4.5% among 410,000; in the data active = activity change below about -60%; inconclusive = no clear call, values can overlap the other calls; inactive = above about -39%; also: % is scaled to controls: 0 for no effect and ±100 for the full control effect
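Inhibition of viral replication was scored as loss of reporter luminescence in HFFs infected with HCMV-luciferase (MOI 1 PFU/cell) for 72 h; compounds tested at 2 doses, normalized to buffer and Salinomycin controls.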
Pf growth 96h – inhibits malaria parasite growth, 96 h; hit rate 6.9% among 320,000; Potency, µM (doses to about 28.7 µM), for inactives: at the highest dose activity change, negative = inhibition, usual class: inhibitors; AID 504834; P. falciparum luciferase reporter growth, 96 h; also: potency is read from the fitted curve at half-maximal effect; % is scaled to controls: 0 for no effect and ±100 for the full control effect
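Cell-based qHTS: luciferase-tagged P. falciparum in erythrocytes (2% hematocrit, 0.05% parasitemia final) incubated with compounds for 96 hours, 37 C, 5% CO2; luciferase detection reagent then added and luminescence measured.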
Pf growth 48h – P. falciparum growth inhibition at 48 hours (one generation); Potency, µM (top dose mostly 28.7 µM), for the others: top-dose activity change, negative = inhibition, most hits filed as inhibitors; AID 504832; P. falciparum luciferase growth in erythrocytes, 48 h; hit rate 5.9% among 310,000; also: potency is read from the fitted curve at half-maximal effect; % is scaled to controls: 0 for no effect and ±100 for the full control effect
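Luciferase-expressing parasites in RBCs, 2% Hct / 0.1% parasitemia final; RPMI 1640 + 0.5% Albumax; 37 C, 5% CO2, one generation; luminescence read-out, lower signal = inhibition.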
HCV inh – HCV inhibition | Huh7.5.1 HCVcc-Cre infection, luciferase reporter, 44 h | hit rate 3.4% among 340,000 | Potency, µM (titrated, usually from 41.8 µM), for inactives: at the top dose activity change, negative = inhibition, actives largely listed as inhibitors; also: potency is read from the fitted curve at half-maximal effect; % is scaled to controls: 0 for no effect and ±100 for the full control effect
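Luciferase read-out (15 sec integration) after a 15 min room-temperature substrate step quantifies HCVcc-Cre infection. Cells, 1,000 per well, had compound added 4 h post-plating, then virus at ~0.5 moi, and were cultured 44 h.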
* = called active by the depositor; u = inconclusive; x = no result shown; [ ] = dose if it differs, or a comment. Unless noted, calls follow the shape of the dose curve; as a rule, active = well fitted curve in the direction sought with a large enough effect; inconclusive = small, poorly fitted or top-dose-only effect, or another doubt; inactive = no such curve, though single readings can be large; an effect the other way counts as inactive or inconclusive.

SMILES | Sm TGR inh | SARS PLpro yeast | HCMV antiviral | Pf growth 96h | Pf growth 48h | HCV inh
COc1ccccc1CCCNC(=O)C1CCC(=O)N(Cc2ccccc2F)C1 (centres undefined) | -20.9% | 2.7% | 27.6 | u | 13.6% | 0.1%
O=C(CN(C(=O)c1ccccc1Cl)N1C(=O)CCCC1=O)c1ccc(Cl)cc1 | -1.5% | 11.2% | -8.4 | 19.9% | -3.0% | 17.9%
CCOC(=O)c1c(-c2ccccc2)csc1NC(=O)c1cc2ccccc2oc1=O | -4.5% | -6.7% | u | 13.1µM* | 12.3% | 13.7%
CCSC1(SCC)N=C(N)C2(C#N)C(c3ccc(F)cc3)C12C#N (centres undefined) | u | 0.0% | -107.1* | u | -8.3% | 1.0%
O=C(NNC(=O)c1cc(-c2ccccc2)nc2ccccc12)Nc1cccc(Cl)c1 | 0.8% | -11.0% | u | x | -21.4% | u
CCC(NC(=S)NC1CCCCC1)c1ccccc1 (centres undefined) | 6.7% | -2.4% | -89.2* | u | u | x
Cc1nnc2ccc(-c3ccc(NC(=O)c4ccco4)cc3)nn12 | 31.6µM* | 0.2% | 34.5 | u | -12.3% | 4.2%
C=CCC(C=C)S(=O)(=O)c1ccc(C)cc1 (centres undefined) | -19.8% | 4.7% | -20.9 | x | 4.9% | -6.4%
COc1ccc(C2c3c(ncn(CCN4CCOCC4)c3=N)Oc3ccc4ccccc4c32)cc1 (centres undefined) | -19.4% | 1.4% | u | x | 9.28µM* | u
O=C(Cn1nnc(N2CCCCC2)n1)NN=Cc1ccccc1O | x | x | -2.0 | x | x | x
COc1ccc(/C=N/c2oc(-c3ccccc3)cc2C#N)cc1OC | u | -7.5% | -103.3* | 21.6% | -11.8% | u
Cc1ccccc1C(=O)NC(CC(C)C)C(=O)Nc1cccc(S(=O)(=O)N(C)C)c1 (centres undefined) | 0.6% | 0.1% | 6.6 | -10.1% | -22.0% | 9.7%
O=C(c1ccco1)N(Cc1ccco1)c1ccc(O)cc1 | -11.8% | -3.0% | u | 9.28µM* | u | -2.2%
Cc1ccc(S(=O)(=O)N(Cc2nc(-c3cccc(C)c3)no2)C2CCCCC2)cc1 | 0.9% | x | -14.2 | x | x | x
Cc1ccc(NC(=O)c2cnc3cc(C)ccn3c2=O)c(C)c1 | 9.9% | x | 61.0 | x | x | x
COc1ccc(C2NC(=O)C(C#N)=C(S)N2c2ccc(C)cc2)cc1OC (centres undefined) | 1.6% | -0.8% | -65.1* | -22.1% | 15.3% | 6.4%
CCN(CC)S(=O)(=O)c1ccc(O)c(NC(=O)c2cc(-c3cc(OC)c(OC)c(OC)c3)nc3ccccc23)c1 | 11.6% | -0.5% | x | 1.17µM* | u | u
OC(c1cc(Cl)cc(Cl)c1)c1ncc(-c2cccc(F)c2)[nH]1 (centres undefined) | x | x | 33.7 | x | x | x
O=C(CCn1cccc1)NCc1ccccc1 | -19.6% | -3.6% | -5.0 | 8.28µM* | 33.9% | 32.7%
ONC(=Nc1ccccc1Cl)c1c(F)cccc1F | x | x | -7.0 | x | x | 8.1%
CCCN1CCCc2cc(CN(CCCN3CCOCC3)C(=O)Nc3ccc(OCC)cc3)ccc21 | -35.1% | 8.2% | -5.7 | 5.86µM* | x | -27.8%
O=C(CNc1ccc(Br)cc1)c1ccc(O)cc1 | -8.4% | -21.9% | -13.8 | 6.0% | 70.0% | 14.9%
O=C(Nc1ccc(OCC(=O)N2CCC(Cc3ccccc3)CC2)cc1)c1ccco1 | 0.0% | -9.0% | -83.2* | -38.4% | x | -28.8%
O=C(c1ccc(OC2CCN(C/C=C/c3ccc(F)cc3)CC2)cc1)N1CCCC1 | -15.9% | -3.8% | -36.6 | 4.15µM* | 8.28µM* | u
COc1ccc(OC)c2c1C(=O)C(Cl)=C(Cl)C2=O | u | -4.9% | -91.2* | 1.4% | -19.9% | u
SMILES | Sm TGR inh | SARS PLpro yeast | HCMV antiviral | Pf growth 96h | Pf growth 48h | HCV inh
O=C1c2ccccc2C2N1CCCN2C(=O)c1sc2ccccc2c1Cl (centres undefined) | x | x | 5.4 | x | x | x
Cc1ccc(C(=O)NC(=S)N2CCCC2)cc1 | -22.8% | 11.4% | -26.6 | u | u | 3.4%
CCOC(=O)c1c(-c2ccccc2)oc2ccc(OCC(=O)NNC(=O)CCC(=O)O)cc12 | 26.1% | -1.7% | -23.0 | 6.7% | 9.0% | 5.3%
Cc1ccc(NC(=O)N2CCN(Cc3ccc4c(c3)OCO4)CC2)cc1 | 4.0% | 14.4% | 3.8 | 13.1µM* | x | x
CCOc1ccc(NC2=CC(=O)CCC2)cc1 | -25.3% | -0.4% | 48.4 | 164.3% | -9.8%[0.00184 µM] | u
Fc1cc(F)c2ncc3c(-c4ccccc4)nn(-c4cccc(Cl)c4)c3c2c1 | 2.9% | x | 14.4 | x | x | x
Cc1ccc(NC(=O)N(Cc2ccc3c(c2)OCO3)Cc2cc3cc4c(cc3[nH]c2=O)OCCO4)cc1 | 1.5% | 0.4% | 30.2 | x | 1.31µM* | u
Cc1ccc(Cn2c(SCC(C)C)nc3c2c(=O)[nH]c(=O)n3C)cc1 | 6.3% | 4.1% | 0.6 | x | 0.5% | -15.2%
Cc1cc(C)c(C#N)c(SCc2cn3ccccc3n2)n1 | 2.9% | 2.9% | -77.1* | u | 14.7% | u
Cc1nc(N2CCCCC2)sc1C(=O)c1cccc([N+](=O)[O-])c1 | 0.9% | 0.8% | -72.6* | -65.5% | u | u
COc1cc(CN2CCN(CC#Cc3ccccc3)CC2CCO)cc(OC)c1 (centres undefined) | u | 0.4% | 95.0 | u | -14.7% | 11.6%
Nc1c(C(=O)Nc2ccccc2Br)sc2nc(-c3cccs3)ccc12 | 5.7% | x | -70.9* | x | x | x
CC1Cc2cc(S(=O)(=O)N(C)c3ccc(Br)cc3)ccc2N1C(=O)C1CC1 (centres undefined) | 6.9% | x | u | x | x | x
CC(=O)N1CCc2cc(S(=O)(=O)NC(Cc3ccccc3)C(=O)Nc3cccc(C)c3)ccc21 (centres undefined) | -10.3% | x | -33.1 | x | x | x
O=S(=O)(c1cccc2nsnc12)N1CCCC1 | -38.2% | -0.8% | 12.0 | 44.0% | 0.2% | 11.6%
C=CCn1cc(C(=O)NCc2cccnc2)c(=O)c2cc(S(=O)(=O)N(CC)CC)ccc21 | -5.4% | -4.0% | -60.9* | 29.4% | x | -14.2%
CCN1CCN(C(=O)C2CCN(c3nnc(C)c4c(C)n(-c5ccc(C)cc5)nc34)CC2)CC1 | -9.7% | 6.5% | -24.4 | u | u | 8.91µM*
C=CCn1c(=N)n(CC(=O)c2cccc([N+](=O)[O-])c2)c2ccccc21 | x | -0.8% | -7.4 | u | u | -6.1%
COc1ccc(C(O)c2nc(-c3cccc(O)c3)cs2)cc1 (centres undefined) | x | x | 18.9 | x | x | x
COc1ccc(NS(=O)(=O)c2ccc(N3CCOCC3)c(NC(=O)c3ccc(OC)cc3)c2)cc1 | 8.0% | 17.0% | u | 11.7µM* | 0.0% | u
CCOC(=O)N1CCC(NC(=O)CN(c2ccc(C(C)C)cc2)S(=O)(=O)c2c(C)nn(C)c2C)CC1 | -0.9% | -0.6% | -37.5 | u | u | 5.0%

Screens as filed in PubChem BioAssay.
